Values joined by “and” are separate entries in the source; they are usually repeats but may differ in a detail not shown here. Equal entries are not always repeated. Records with an inconclusive call do not appear. Some compounds were tested as several samples or in several runs, with calls that do not always agree. Active and inactive are the calls of the source. Unless noted, the call rests on the fitted dose curve; in most records, active means well fitted inhibition curve with a large enough effect; inconclusive means small, poorly fitted or top-dose-only effect; inactive means flat fitted curve, though single readings scatter.

Voltage-gated inwardly rectifying potassium channel KCNH2 (Homo sapiens), sequence (Q12809 whole entry, looked up): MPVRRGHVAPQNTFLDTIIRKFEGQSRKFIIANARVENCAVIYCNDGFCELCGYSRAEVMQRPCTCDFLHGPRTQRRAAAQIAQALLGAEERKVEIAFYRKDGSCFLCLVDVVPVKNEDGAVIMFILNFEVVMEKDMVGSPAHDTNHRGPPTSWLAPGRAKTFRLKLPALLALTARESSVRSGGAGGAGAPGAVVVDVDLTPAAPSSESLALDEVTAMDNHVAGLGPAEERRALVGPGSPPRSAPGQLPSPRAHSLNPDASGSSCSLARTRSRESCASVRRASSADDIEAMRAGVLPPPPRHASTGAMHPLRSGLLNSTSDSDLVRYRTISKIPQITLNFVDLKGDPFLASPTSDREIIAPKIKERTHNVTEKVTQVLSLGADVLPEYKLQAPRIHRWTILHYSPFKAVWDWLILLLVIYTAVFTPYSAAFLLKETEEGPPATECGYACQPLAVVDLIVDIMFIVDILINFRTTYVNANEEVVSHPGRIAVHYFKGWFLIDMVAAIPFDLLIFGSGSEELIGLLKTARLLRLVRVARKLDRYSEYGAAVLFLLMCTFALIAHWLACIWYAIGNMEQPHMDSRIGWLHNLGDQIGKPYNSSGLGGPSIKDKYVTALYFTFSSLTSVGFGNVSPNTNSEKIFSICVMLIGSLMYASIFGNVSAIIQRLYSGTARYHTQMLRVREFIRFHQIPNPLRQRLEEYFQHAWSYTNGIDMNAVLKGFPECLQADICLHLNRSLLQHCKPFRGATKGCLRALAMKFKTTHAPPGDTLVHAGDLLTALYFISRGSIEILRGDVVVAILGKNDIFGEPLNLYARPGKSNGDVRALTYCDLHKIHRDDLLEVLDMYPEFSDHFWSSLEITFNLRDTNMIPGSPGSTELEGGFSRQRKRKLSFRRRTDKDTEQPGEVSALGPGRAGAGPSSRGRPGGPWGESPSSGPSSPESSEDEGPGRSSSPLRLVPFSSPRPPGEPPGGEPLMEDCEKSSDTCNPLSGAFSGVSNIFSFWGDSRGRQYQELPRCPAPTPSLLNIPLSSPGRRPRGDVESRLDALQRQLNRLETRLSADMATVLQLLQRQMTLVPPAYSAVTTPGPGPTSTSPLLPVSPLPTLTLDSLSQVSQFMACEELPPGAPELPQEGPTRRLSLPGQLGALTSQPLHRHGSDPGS
Thyroid hormone receptor beta (Homo sapiens), sequence (P10828 whole entry, looked up): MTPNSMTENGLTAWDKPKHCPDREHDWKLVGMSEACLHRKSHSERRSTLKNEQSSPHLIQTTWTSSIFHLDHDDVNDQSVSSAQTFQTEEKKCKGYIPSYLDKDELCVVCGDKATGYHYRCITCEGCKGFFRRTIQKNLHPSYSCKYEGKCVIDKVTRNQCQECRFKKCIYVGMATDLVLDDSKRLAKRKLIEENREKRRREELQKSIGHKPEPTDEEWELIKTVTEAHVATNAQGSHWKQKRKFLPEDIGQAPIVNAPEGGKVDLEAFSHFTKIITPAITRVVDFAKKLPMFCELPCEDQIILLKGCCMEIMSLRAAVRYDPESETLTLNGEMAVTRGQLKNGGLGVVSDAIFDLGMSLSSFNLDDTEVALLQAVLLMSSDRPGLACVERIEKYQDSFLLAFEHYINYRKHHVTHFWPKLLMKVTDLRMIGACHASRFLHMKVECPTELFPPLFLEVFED
Retinoic acid receptor RXR-alpha (Homo sapiens), sequence (P19793 whole entry, looked up): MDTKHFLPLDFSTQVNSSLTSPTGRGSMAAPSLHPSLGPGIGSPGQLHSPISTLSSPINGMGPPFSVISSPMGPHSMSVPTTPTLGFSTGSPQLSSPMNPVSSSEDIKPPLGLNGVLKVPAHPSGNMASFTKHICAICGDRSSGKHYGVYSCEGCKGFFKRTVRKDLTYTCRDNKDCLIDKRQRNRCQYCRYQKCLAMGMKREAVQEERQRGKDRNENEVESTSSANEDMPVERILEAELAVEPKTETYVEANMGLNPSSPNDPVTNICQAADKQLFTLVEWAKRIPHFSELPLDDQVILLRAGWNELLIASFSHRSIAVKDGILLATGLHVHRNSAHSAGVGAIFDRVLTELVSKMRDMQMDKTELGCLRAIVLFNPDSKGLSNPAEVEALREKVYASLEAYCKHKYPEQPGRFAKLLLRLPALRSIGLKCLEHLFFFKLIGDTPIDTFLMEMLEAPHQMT

Test system in one test: not listed separately
Briefly: qHTS assay for small molecule agonists of retinoid X receptor alpha signaling (AID 588544; calls by dose curve;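 on activation: 0% = DMSO basal wells and 100% = reference agonist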). Particulars: HEK293T RXRa-UAS-bla, beta-lactamase reporter, 18 h; 530 nm emission.
Turning to `O=c1[nH]c(=O)n(Cl)c(=O)n1Cl`, the max response is -3.39%.

For the molecule `C[C@H]1CCC[C@H](O)CCCCCc2cc(O)cc(O)c2C(=O)O1`, the max response turned out to be 13%.

On to `CC(C)(C)c1cc(O)ccc1O`, for which the max response was 23.9% and 27.4%.

A further test has as its target Retinoic acid receptor RXR-alpha (Homo sapiens) (UniProt P19793). The test is described as above. Particulars: HEK293T RXRa-UAS-bla, beta-lactamase reporter, 18 h; series mostly up to 76.7 µM; activation: at the top concentration.
`O=c1[nH]c(=O)n(Cl)c(=O)n1Cl`: the “activation” value is -4.01% (inactive).

`C[C@H]1CCC[C@H](O)CCCCCc2cc(O)cc(O)c2C(=O)O1`: the “activation” value is -3.34% (inactive).

With `CC(C)(C)c1cc(O)ccc1O`, the Potency entry was “inactive”.

The next test has as its target Thyroid hormone receptor beta (Homo sapiens) (UniProt P10828). Nature of the test: qHTS assay for small molecule agonists of thyroid hormone receptor beta signaling (AID 588545; calls by dose curve;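 further: 0% = DMSO only and 100% = 10 nM T3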). Particulars: TR-UAS-bla GripTite HEK 293, beta-lactamase ratio, agonist mode, 18 h, percent of T3 response, DMSO as zero; series mostly up to 76.7 µM; activation: at the top concentration. The essentials:
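Stimulation of a TR-driven beta-lactamase reporter was quantified in GripTite HEK 293 cells. Compound series ran for 18 hrs; curves were normalized to T3 and DMSO controls and fitted to yield EC50.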
With `O=c1[nH]c(=O)n(Cl)c(=O)n1Cl`, the “activation” value was -7.57% (inactive).

In the case of `CC(C)(C)c1cc(O)ccc1O`, the outcome was inactive.

As to `O=C1C[C@@H]2OCC=C3CN4CC[C@]56c7ccccc7N1[C@H]5[C@H]2[C@H]3C[C@H]46`, the “activation” value is 3.66% (inactive).

Test system in the next test: not listed separately
Nature of the test: qHTS assay for small molecule antagonists of retinoid X receptor alpha signaling (AID 588546; active means well fitted inhibition curve with a large enough effect in the signal ratio, with a control signal flat, not every such curve was filed as active; the % refers to the signal ratio; further: potency means the concentration at half of the fitted maximal effect;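 on max response: cells stimulated with 9-cis-retinoic acid as agonist; on the % scale 0 is the no-effect control and ±100 the full control effect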). As to conditions: HEK293T RXRa-UAS-bla, beta-lactamase ratio, antagonist mode; measured here: W530 green channel, cytotoxicity proxy. The essentials:
(§1)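 Beta-lactamase reporter inhibition, read as CCF4 fluorescence ratio (ex 405, em 460/530 nm) after 2 h at RT. HEK293T UAS-bla cells, 2500/well, were stimulated with 9-cis-RA at 500 or 100 nM final alongside test compound for 18 h at 37 C.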
In the case of `C[CH2][Hg][S]c1ccccc1C(=O)O`, the max response was -29.7%.

In the case of `C[C@H]1CCC[C@H](O)CCCCCc2cc(O)cc(O)c2C(=O)O1`, the max response came out at 7.61%.

In the case of `CC(C)(C)c1cc(O)ccc1O`, the max response is 10.2% and -11%.

Take `O=C1C[C@@H]2OCC=C3CN4CC[C@]56c7ccccc7N1[C@H]5[C@H]2[C@H]3C[C@H]46`: the max response was 7.39%.

In a further test the target is Retinoic acid receptor RXR-alpha (Homo sapiens) (UniProt P19793). Described as above. As to conditions: HEK293T RXRa-UAS-bla, beta-lactamase ratio, antagonist mode. The essentials:
as §1
With `C[CH2][Hg][S]c1ccccc1C(=O)O`, the Potency is 2.24 µM (active).

On to `C[C@H]1CCC[C@H](O)CCCCCc2cc(O)cc(O)c2C(=O)O1`, for which the max response was -34.3% (inactive).

On to `CC(C)(C)c1cc(O)ccc1O`, for which the max response is 0.473% (inactive) and -17.4% (inactive).

As to `O=C1C[C@@H]2OCC=C3CN4CC[C@]56c7ccccc7N1[C@H]5[C@H]2[C@H]3C[C@H]46`, the max response is -7.88% (inactive).

The next test addresses Voltage-gated inwardly rectifying potassium channel KCNH2 (Homo sapiens) (UniProt Q12809). Briefly: qHTS Assay for Small Molecule Inhibitors of the Human hERG Channel Activity (AID 588834).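 Further: lower thallium flux fluorescence means stronger hERG block; nearly all actives have a fitted effect of over 50% in size.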 Further: potency means the concentration at half of the fitted maximal effect. On activity change, negative = inhibition: top concentration of the series differs between compounds; on the % scale 0 is the no-effect control and ±100 the full control effect. As to conditions: U2OS BacMam hERG, FluxOR thallium flux fluorescence; series mostly up to 46.1 µM; activity change, negative = inhibition: at the top concentration. The method in brief:
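Thallium serves as surrogate for K+ influx through BacMam-delivered hERG in U2OS cells. Compounds are added for about 10 minutes after dye loading; stimulation buffer then starts flux, monitored kinetically on FDSS.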
On to `CCC(=O)O[C@]1(c2ccccc2)CCN(C)C[C@H]1C`, for which the “activity change, negative = inhibition” value is -14.4% (inactive).

With `CCN(CC)CCO[C@H]1CC[C@@]2(C)C(=CC[C@@H]3[C@@H]2CC[C@]2(C)C(=O)CC[C@@H]32)C1`, the “activity change, negative = inhibition” value was -6.96% (inactive).

As for `C[N+]1(C)[C@@H]2CC(OC(=O)[C@H](CO)c3ccccc3)C[C@H]1[C@H]1O[C@@H]12` (stereo partly drawn), the “activity change, negative = inhibition” value was -3.04% (inactive).

On to `CCN(CC)C(=O)N[C@H]1C[C@@H]2c3cccc4[nH]cc(c34)C[C@H]2N(C)C1`, for which the “activity change, negative = inhibition” value is -5.04% (inactive).

For `CN(C)CCCCCCN(C)C` (tested in a mixture with another compound), the “activity change, negative = inhibition” value was 15.1% (inactive).

`CN(C)[C@H](Cc1ccccc1)c1ccccc1`: the “activity change, negative = inhibition” value was 3.69% (inactive).

Take `C=C[C@H]1CN2CC[C@H]1C[C@@H]2[C@@H](O)c1ccnc2ccccc12`: the Potency was 14.1 µM (active).

Take `C[CH2][Hg][S]c1ccccc1C(=O)O`: the “activity change, negative = inhibition” value was -22.8% (inactive).

Regarding `Oc1ccc2c3c1O[C@H]1[C@@H](O)CC[C@@]4(O)[C@@H](C2)N(CC2CCC2)CC[C@]314`, the “activity change, negative = inhibition” value is -1.89% (inactive).

For the molecule `CCN(CC)c1ncnc2c1ncn2[C@@H]1O[C@H](COP(=O)(O)OP(=O)(O)C(Br)(Br)P(=O)(O)O)[C@@H](O)[C@H]1O`, the “activity change, negative = inhibition” value is 4.99% (inactive).

For `CC(=O)Oc1ccc2c3c1O[C@H]1[C@@H](OC(C)=O)C=C[C@H]4[C@@H](C2)N(C)CC[C@@]341`, the “activity change, negative = inhibition” value was 16.8% (inactive).

For the molecule `CC(=O)O[C@H]1C[C@H](O[C@H]2[C@@H](O)C[C@H](O[C@H]3[C@@H](O)C[C@H](OC4CC[C@@]5(C)[C@H](CC[C@@H]6[C@@H]5CC[C@]5(C)[C@@H](C7=CC(=O)OC7)CC[C@]65O)C4)O[C@@H]3C)O[C@@H]2C)O[C@H](C)[C@H]1O[C@@H]1O[C@H](CO)[C@@H](O)[C@H](O)[C@H]1O` (stereo partly drawn), the “activity change, negative = inhibition” value was -0.999% (inactive).

In the case of `CC(=O)O[C@H]1CC[C@@]2(C)C(=CC[C@@H]3[C@@H]2CC[C@]2(C)C(=O)CC[C@@H]32)C1`, the “activity change, negative = inhibition” value was -3.11% [at 20.6 µM] (inactive).

Consider `C[C@@H](CO)NC(=O)[C@@H]1C=C2c3cccc4[nH]cc(c34)C[C@H]2N(C)C1`, for which the “activity change, negative = inhibition” value is 2.58% (inactive).

For `C[C@H]1CCC[C@H](O)CCCCCc2cc(O)cc(O)c2C(=O)O1`, the Potency result is “inactive”.

As for `CCNC1(c2cccs2)CCCCC1=O` (stereo not drawn), the “activity change, negative = inhibition” value was 10.3% [at 20.6 µM] (inactive).

As for `C[C@@H]([C@H](O)c1ccccc1)N(C)C`, the “activity change, negative = inhibition” value is -1.1% (inactive).

In the case of `Clc1ccc(C(Cn2ccnc2)OCc2csc3c(Cl)cccc23)c(Cl)c1` (stereo not drawn), the Potency is 3.98 µM (active).

`C[N+]1([O-])[C@@H]2CC[C@H]1CC(OC(=O)C(CO)c1ccccc1)C2` (stereo partly drawn): the Potency result was “inactive”.

As for `CC(C)(C)c1cc(O)ccc1O`, the Potency result is “inactive”.

With `O=C1C[C@@H]2OCC=C3CN4CC[C@]56c7ccccc7N1[C@H]5[C@H]2[C@H]3C[C@H]46` (tested in a mixture with another compound), the Potency is 25.1 µM (active) and inactive.

For `C[C@]12CC[C@H](OS(=O)(=O)O)CC1=CC[C@@H]1[C@@H]2CC[C@]2(C)C(=O)CC[C@@H]12`, the “activity change, negative = inhibition” value is 14.2% (inactive).

As for `CN(C)[C@@H]1C(=O)C(C(N)=O)=C(O)[C@@]2(O)C(=O)C3=C(O)c4c(O)ccc(Cl)c4[C@@](C)(O)[C@H]3C[C@@H]12`, the “activity change, negative = inhibition” value is -35.5% [at 20.6 µM] (inactive).

For the molecule `[H+].[H+].[Hg+2].[O-]B([O-])[O-].[c-]1ccccc1`, the Potency is 10 µM (active).

As to `NCC[C@H](O)C(=O)N[C@@H]1C[C@H](N)[C@@H](O[C@H]2O[C@H](CN)[C@@H](O)[C@H](O)[C@H]2N)[C@H](O[C@@H]2O[C@H](CO)[C@@H](O)[C@H]2O)[C@H]1O`, the “activity change, negative = inhibition” value was 20.8% [at 20.6 µM] (inactive).

For `CCCCC[C@@H](O)C1C(=O)OC(C)[C@H](O)/C=C/C=C/C=C/C=C/C=C(\C)C(O)C(O)C(O)C[C@H](O)C[C@H](O)C[C@H](O)C[C@H](O)C[C@@H]1O` (stereo partly drawn), the “activity change, negative = inhibition” value was 18.6% (inactive).

For the molecule `OC[C@@H](O)[C@H]1O[C@@H]2O[C@@H](C(Cl)(Cl)Cl)O[C@@H]2[C@H]1O`, the “activity change, negative = inhibition” value was -1.92% (inactive).

With `C[C@@H](Cc1ccccc1)N(C)C`, the “activity change, negative = inhibition” value was 12.5% (inactive).

With `CN1[C@H]2CC[C@@H]1[C@@H](C(=O)O)[C@@H](OC(=O)c1ccccc1)C2`, the “activity change, negative = inhibition” value was 13.4% (inactive).

On to `[2H]C([2H])([2H])[C@H](N)Cc1ccccc1`, for which the “activity change, negative = inhibition” value was 1.13% (inactive).

For the molecule `CCCN1CCCC2Cc3[nH]ncc3CC21` (stereo not drawn), the Potency entry is “inactive”.

Consider `O=C1C[C@@H]2OCC=C3CN4CC[C@]56c7ccccc7N1[C@H]5[C@H]2[C@H]3C[C@H]46`, for which the Potency was 14.1 µM (active).

As for `CC(C)CCC(=O)O[C@H]1CC[C@H]2[C@@H]3CCC4=CC(=O)CC[C@]4(C)[C@H]3CC[C@]12C`, the Potency is 25.1 µM (active).

As to `O=C1C=C2C=C[C@@H]3C[C@@]2(O1)[C@H]1CCCCN31`, the “activity change, negative = inhibition” value was 7.29% (inactive).

Regarding `CCCCCCC(=O)O[C@H]1CC[C@H]2[C@@H]3CC[C@H]4CC(=O)C=C(C)[C@]4(C)[C@H]3CC[C@]12C`, the Potency is 14.1 µM (active).

Take `COC(COC(N)=O)C1=C(N2CC2)C(=O)C(C)=C(N2CC2)C1=O` (stereo not drawn): the “activity change, negative = inhibition” value was -13.6% (inactive).

The values above are taken from PubChem BioAssay (NCATS).
